Reference: PubChem BioAssay (Tox21)
Results filed as inconclusive are left out. Active and inactive are the calls of the source. Unless noted, calls come from the whole dose curve; as a rule, active = well fitted curve in the direction sought with a large enough effect in the repeat runs; inconclusive = weak or mixed curves; inactive = no such curve, though single readings can be large; an effect the other way counts as inactive or inconclusive. Starred links: 1 amine or outer side, 2 acyl side, 3 side chain; linkers in the order of their positions; H or OH if unused. Positions of bridges follow the written chain, without caps; N, C: chain ends. Non-standard residues stand in square brackets, D forms with d. Residues, ends and D or L forms follow the SMILES beside them. *: point of attachment. X5 = NC1=N[C@@H]([C@H](N[*:1])C(=O)[*:2])C[C@H](O)N1; ΔAla(Z-3-ureido) = NC(=O)N/C=C(\N)C(=O)O; β3hOrn = NCCC[C@H](N)CC(=O)*; Orn = NCCC[C@H](N)C(=O)O; Dap = NC[C@H](N)C(=O)O; Mpa = O=C(O)CCS

Tests used:
[1] = qHTS assay to identify aromatase inhibitors - cell viability counter screen (AID 743084);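 note: cells stimulated with testosterone during compound exposure; nearly all actives have a fitted effect of over 55% in size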
[2] = target: Aryl hydrocarbon receptor (Homo sapiens) (UniProt P35869); experiment: qHTS assay to identify small molecule that activate the aryl hydrocarbon receptor (AhR) signaling pathway (AID 743085);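 note: HG2L7.5c1 human HepG2 liver cells with stably integrated DRE-driven firefly reporter; series mostly up to about 70 µM; nearly all actives have a fitted effect of over 15% in size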
Method in brief: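 HepG2 cells stably carrying a 20-DRE firefly luciferase reporter (HG2L7.5c1) treated with compound for 24 hr at 37C. Luciferase read by ONE-Glo luminescence, with CellTiter-Fluor viability read first.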

[3] = qHTS assay to identify small molecule that activate the aryl hydrocarbon receptor (AhR) signaling pathway - cell viability counter screen (AID 743086);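 note: HepG2 liver cells carrying the AhR DRE luciferase reporter; series mostly up to about 70 µM; nearly all actives have a fitted effect of over 45% in size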
Method in brief: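 HepG2-AhR-luc (HG2L7.5c1) cells, 4000/well, treated 24 h at 37 C with compound; viability measured as CellTiter-Fluor fluorescence after 30 min in the same wells as the luciferase read.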

[4] = target: Peroxisome proliferator-activated receptor gamma (Homo sapiens) (UniProt P37231); experiment: qHTS assay to identify small molecule agonists of the peroxisome proliferator-activated receptor gamma (PPARg) signaling pathway (AID 743094; active = well fitted activation curve with a large enough effect in the signal ratio in the repeat runs, not every such curve was filed as active; the % refers to the signal ratio)
Method in brief: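 Stably transfected HEK293H cells (GeneBLAzer PPARg UAS-bla) were incubated with test substances for 17 h at 37C after a 5 h pre-incubation; beta-lactamase activity was then detected by FRET substrate fluorescence.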

[5] = qHTS assay to identify small molecule phospholipidosis (PLD) inducers (AID 1259344; active = well fitted curve in the direction sought with a large enough effect; an effect the other way counts as inactive or inconclusive)
Method in brief: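 HepG2 cells, 900/well, treated with compound plus LipidTOX Red for 24 h at 37 C; amiodarone positive and DMSO negative controls. Fixed with paraformaldehyde/Hoechst, then high-content imaging scored LipidTOX pit count and integrated intensity per well and per cell.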
% is set by controls: 0 for no effect and ±100 for the full control effect.

Sequence of Aryl hydrocarbon receptor (Homo sapiens) (P35869 whole entry, looked up): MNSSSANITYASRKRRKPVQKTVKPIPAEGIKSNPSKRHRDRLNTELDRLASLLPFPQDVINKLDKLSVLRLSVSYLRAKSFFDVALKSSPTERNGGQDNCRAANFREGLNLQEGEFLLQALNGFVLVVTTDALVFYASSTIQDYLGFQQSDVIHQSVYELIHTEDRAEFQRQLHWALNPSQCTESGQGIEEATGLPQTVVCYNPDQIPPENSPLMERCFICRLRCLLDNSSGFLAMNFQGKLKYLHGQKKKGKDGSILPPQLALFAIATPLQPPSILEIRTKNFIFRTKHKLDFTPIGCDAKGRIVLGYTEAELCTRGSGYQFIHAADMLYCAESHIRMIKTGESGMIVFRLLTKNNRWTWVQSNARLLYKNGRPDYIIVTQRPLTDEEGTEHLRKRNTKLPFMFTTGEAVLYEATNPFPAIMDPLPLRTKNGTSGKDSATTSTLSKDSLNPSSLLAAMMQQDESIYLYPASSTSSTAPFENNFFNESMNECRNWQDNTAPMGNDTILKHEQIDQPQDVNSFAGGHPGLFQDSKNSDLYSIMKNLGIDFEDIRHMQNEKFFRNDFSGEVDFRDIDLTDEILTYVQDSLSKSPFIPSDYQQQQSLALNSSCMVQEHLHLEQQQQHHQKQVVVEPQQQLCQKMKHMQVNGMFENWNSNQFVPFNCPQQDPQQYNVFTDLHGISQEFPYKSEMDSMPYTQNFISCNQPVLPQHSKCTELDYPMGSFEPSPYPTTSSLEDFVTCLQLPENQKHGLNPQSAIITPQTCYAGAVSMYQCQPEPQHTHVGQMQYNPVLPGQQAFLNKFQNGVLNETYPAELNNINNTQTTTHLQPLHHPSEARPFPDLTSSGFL
Sequence of Peroxisome proliferator-activated receptor gamma (Homo sapiens) (P37231 whole entry, looked up): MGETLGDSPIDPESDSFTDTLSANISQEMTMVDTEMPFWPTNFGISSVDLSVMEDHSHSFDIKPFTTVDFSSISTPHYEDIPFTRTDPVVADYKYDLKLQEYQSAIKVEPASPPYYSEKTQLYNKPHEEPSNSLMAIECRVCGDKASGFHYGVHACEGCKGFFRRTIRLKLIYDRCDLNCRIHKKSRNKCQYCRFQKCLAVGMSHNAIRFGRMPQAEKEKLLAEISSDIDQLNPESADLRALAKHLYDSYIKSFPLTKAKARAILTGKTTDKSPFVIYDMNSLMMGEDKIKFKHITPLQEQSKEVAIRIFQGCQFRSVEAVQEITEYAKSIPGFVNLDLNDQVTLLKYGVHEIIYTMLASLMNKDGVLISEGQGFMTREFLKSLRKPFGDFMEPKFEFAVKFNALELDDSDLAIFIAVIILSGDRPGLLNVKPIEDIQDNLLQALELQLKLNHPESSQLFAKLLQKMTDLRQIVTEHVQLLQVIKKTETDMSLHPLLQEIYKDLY

NCCC(=O)[N-][C@@H](Cc1cnc[nH]1)C(=O)O.[Zn]
inactive: Potency [1] | Potency [2] | Potency [3] | Potency [4] | Potency [5]

CN[C@@H]1CCc2[nH]c3ccc(C(N)=O)cc3c2C1
inactive: Potency [1] | Potency [2] | Potency [3] | Potency [4] | PLD induction [5] -1.34% [at 1.53 µM]

C=C1CC2C3CCC4=CC(=O)C=C[C@]4(C)[C@@]3(F)[C@@H](O)C[C@]2(C)[C@@]1(O)C(=O)COC(C)=O (stereo not given in full)
inactive: Potency [1] | Potency [2] | Potency [3] | Potency [4] | PLD induction [5] -8.32% [at 7.66 µM]

NCCC[C@H](N)CC(=O)N[C@H]1CNC(=O)[C@H]([C@H]2C[C@H](O)NC(N)=N2)NC(=O)/C(=C/NC(N)=O)NC(=O)[C@H](CO)NC(=O)[C@H](CO)NC1=O (β3hOrn-[Dap]SS[ΔAla(Z-3-ureido)][X5]; lactam 1-C)
inactive: Potency [1] | Potency [2] | Potency [3] | Potency [4] | Potency [5]

O=P(O)(O)C(Sc1ccc(Cl)cc1)P(=O)(O)O
inactive: Potency [1] | Potency [2] | Potency [3] | Potency [4] | Potency [5]

O=C1O[C@H]2[C@H](O)[C@@H]1OC(O)[C@H]2O (stereo not given in full)
inactive: Potency [1] | Potency [2] | Potency [3] | Potency [4] | Potency [5]

CCCCc1cc2c(=O)c(C(=O)OC)c[nH]c2cc1OCc1ccccc1
inactive: Potency [1] | Potency [2] | Potency [3] | Potency [4] | Potency [5]

Nc1c(Br)cc(Br)cc1CNC1CCC(O)CC1 (stereo not given)
inactive: Potency [1] | Potency [2] | Potency [3] | Potency [4] | Potency [5]

O=P(O)(O)OC(CO)CO
inactive: Potency [1] | Potency [2] | Potency [3] | Potency [4] | Potency [5]

CCCCCCCCCCCCCCCCSCC(COC)COP(=O)([O-])OCC[N+](C)(C)C (stereo not given)
inactive: Potency [1] | Potency [2] | Potency [3] | Potency [4] | Potency [5]

OC[C@H]1O[C@@H](n2cnc3c2NC=NC[C@H]3O)C[C@@H]1O
inactive: Potency [1] | Potency [2] | Potency [3] | Potency [4] | Potency [5]

Cc1c(O)cc2c(c1C)O[C@](C)(CCC[C@H](C)CCC[C@H](C)CCCC(C)C)CC2
inactive: Potency [1] | Potency [2] | Potency [3] | Potency [4] | Potency [5]

NCCC[C@H](N)C(=O)O
inactive: Potency [1] | Potency [2] | Potency [3] | Potency [4] | Potency [5]

CCCCCCCCCCCCCCCC(=O)OC[C@@H](NC(=O)C(Cl)Cl)[C@H](O)c1ccc([N+](=O)[O-])cc1
inactive: Potency [1] | Potency [2] | Potency [3] | Potency [4] | Potency [5]

CCOc1ccc(C[C@H]2NC(=O)CCSSC[C@@H](C(=O)N3CCC[C@H]3C(=O)N[C@@H](CCCN)C(=O)NCC(N)=O)NC(=O)[C@H](CC(N)=O)NC(=O)[C@H]([C@@H](C)O)NC(=O)[C@H]([C@@H](C)CC)NC2=O)cc1 ([Mpa][dY](Et)ITNCP[Orn]G-NH2; disulfide 1-6)
inactive: Potency [1] | Potency [2] | Potency [4] | Potency [5]

CC(=O)O[C@H]1C[C@@H]2CC[C@@H]3[C@H](CC[C@@]4(C)[C@H]3C[C@H](N3CC[N+](C)(C)CC3)[C@@H]4OC(C)=O)[C@@]2(C)C[C@@H]1N1CC[N+](C)(C)CC1
inactive: Potency [1] | Potency [3] | Potency [4] | Potency [5]

CC1(C)C2CC[C@]3(C)[C@H](C(=O)C=C4[C@@H]5C[C@@](C)(C(=O)O)CC[C@]5(C)CC[C@]43C)[C@@]2(C)CC[C@@H]1O[C@H]1O[C@H](C(=O)O)[C@@H](O)[C@H](O)[C@H]1O[C@@H]1O[C@H](C(=O)O)[C@@H](O)[C@H](O)[C@H]1O (stereo not given in full)
inactive: Potency [1] | Potency [3] | PLD induction [5] 0.435% [at 7.66 µM]

CCCCCCCCCCCCCCCC(=O)OCCC1CCN(CCCN2c3ccccc3Sc3ccc(S(=O)(=O)N(C)C)cc32)CC1
inactive: Potency [1] | Potency [2] | Potency [4] | Potency [5]

CN1CCc2c(c3ccccc3n2Cc2ccccc2)C1
inactive: Potency [1] | Potency [2] | Potency [3] | Potency [4] | Potency [5]

COc1cc(C[C@@H]2NCCc3cc(O)c(O)cc32)cc(OC)c1OC
inactive: Potency [1] | Potency [3] | Potency [4] | Potency [5]

Clc1ccc(COC(Cn2ccnc2)c2ccc(Cl)cc2Cl)c(Cl)c1 (stereo not given)
inactive: Potency [1] | Potency [3] | Potency [4] | Potency [5]

O=C(O)c1cc2ccccc2c(Cc2c(O)c(C(=O)O)cc3ccccc23)c1O
inactive: Potency [1] | Potency [3] | Potency [4] | Potency [5]

OC(CN1CCCCC1)c1cc(-c2ccccc2)on1 (stereo not given)
inactive: Potency [1] | Potency [3] | Potency [4] | Potency [5]

O=C(O)[C@@H](O)[C@H](O)[C@H](O)[C@@H](O)C(=O)O (tested in a mixture with another compound)
inactive: Potency [1] | Potency [2] | Potency [3] | Potency [4] | Potency [5]

CO[C@@H]1[C@@H](O[C@@H]2O[C@H](C)[C@@H](O[C@H]3C[C@@](C)(O)[C@@H](O)[C@H](C)O3)[C@H](N(C)C)[C@H]2O)[C@@H](CC=O)C[C@@H](C)[C@@H](O[C@@H]2CC[C@H](N(C)C)[C@@H](C)O2)/C=C/C=C/C[C@@H](C)OC(=O)C[C@H]1O
inactive: Potency [1] | Potency [3] | Potency [4] | Potency [5]
